Results filed as inconclusive are left out. A call without a number means that no potency is given here. A number with no mark means an inactive call. Calls of active or inactive are those of the source. Calls follow the shape of the dose curve; as a rule, active = well fitted curve in the direction sought with a large enough effect; inconclusive = small, poorly fitted or top-dose-only effect, or another doubt; inactive = no such curve, though single readings can be large; an effect the other way counts as inactive or inconclusive.
Legend:
[1] = Quantitative High-Throughput drug screen in 47 multiple myeloma cell lines against the NCATS MIPE library collection: KMS20_JCRB cell viability assay (AID 1918973); also: nearly all actives have a fitted effect of over 45% in size
Summary of the method: (§1)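 qHTS of the MIPE 4.0 collection: 500 myeloma cells/well, 48 h drug exposure at 37C in 5% CO2, then CellTiter-Glo for 5 min at room temperature before luminescence reading.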

[2] = Quantitative High-Throughput drug screen in 47 multiple myeloma cell lines against the NCATS MIPE library collection: KMS26_JCRB cell viability assay (AID 1918975); also: nearly all actives have a fitted effect of over 45% in size
Summary of the method: as §1

[3] = Quantitative High-Throughput drug screen in 47 multiple myeloma cell lines against the NCATS MIPE library collection: NCIH929_DSMZ cell viability assay (AID 1918978); also: nearly all actives have a fitted effect of over 35% in size
Summary of the method: (§2)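 qHTS format: cells plated (500/well), pin-dosed with MIPE 4.0 compounds, kept 48 h at 37 °C. Readout was CellTiter-Glo luminescence, median RLU.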

[4] = Quantitative High-Throughput drug screen in 47 multiple myeloma cell lines against the NCATS MIPE library collection: OCIMY1_PLB cell viability assay (AID 1918979); also: nearly all actives have a fitted effect of over 35% in size
Summary of the method: as §2

[5] = Quantitative High-Throughput drug screen in 47 multiple myeloma cell lines against the NCATS MIPE library collection: MM1S_ATCC cell viability assay (AID 1918980); also: nearly all actives have a fitted effect of over 45% in size
Summary of the method: as §2

[6] = Quantitative High-Throughput drug screen in 47 multiple myeloma cell lines against the NCATS MIPE library collection: KMS28PE_JCRB cell viability assay (AID 1918983); also: nearly all actives have a fitted effect of over 35% in size
Summary of the method: as §2

[7] = Quantitative High-Throughput drug screen in 47 multiple myeloma cell lines against the NCATS MIPE library collection: OPM1_PLB cell viability assay (AID 1918989); also: nearly all actives have a fitted effect of over 40% in size
Summary of the method: as §2

[8] = Quantitative High-Throughput drug screen in 47 multiple myeloma cell lines against the NCATS MIPE library collection: SKMM1_PLB cell viability assay (AID 1919863); conditions: SKMM1 myeloma viability, CellTiter-Glo ATP, 48 h; viability: stronger effect = lower value; also: nearly all actives have a fitted effect of over 35% in size
Summary of the method: as §2

[9] = Quantitative High-Throughput drug screen in 47 multiple myeloma cell lines against the NCATS MIPE library collection: U266_ATCC cell viability assay (AID 1919864); also: nearly all actives have a fitted effect of over 35% in size
Summary of the method: as §2

[10] = Quantitative High-Throughput drug screen in 47 multiple myeloma cell lines against the NCATS MIPE library collection: KMS21BM_JCRB cell viability assay (AID 1918974); conditions: ATP luminescence, 48 h; viability: at 45.8 µM (top of the series) unless noted
Summary of the method: as §1

[11] = Quantitative High-Throughput drug screen in 47 multiple myeloma cell lines against the NCATS MIPE library collection: MOLP8_DSMZ cell viability assay (AID 1918977); also: nearly all actives have a fitted effect of over 45% in size
Summary of the method: as §2

[12] = Quantitative High-Throughput drug screen in 47 multiple myeloma cell lines against the NCATS MIPE library collection: KMS34_JCRB cell viability assay (AID 1918985); also: nearly all actives have a fitted effect of over 40% in size
Summary of the method: as §2

[13] = Quantitative High-Throughput drug screen in 47 multiple myeloma cell lines against the NCATS MIPE library collection: XG6_PLB cell viability assay (AID 1919865); also: nearly all actives have a fitted effect of over 40% in size
Summary of the method: as §2

[14] = Quantitative High-Throughput drug screen in 47 multiple myeloma cell lines against the NCATS MIPE library collection: XG1_PLB cell viability assay (AID 1919866); also: nearly all actives have a fitted effect of over 35% in size
Summary of the method: as §2

[15] = Quantitative High-Throughput drug screen in 47 multiple myeloma cell lines against the NCATS MIPE library collection: MMM1_PLB cell viability assay (AID 1918976); also: nearly all actives have a fitted effect of over 35% in size
Summary of the method: as §2

[16] = Quantitative High-Throughput drug screen in 47 multiple myeloma cell lines against the NCATS MIPE library collection: MM1R_ATCC cell viability assay (AID 1918981); also: nearly all actives have a fitted effect of over 35% in size
Summary of the method: as §2

[17] = Quantitative High-Throughput drug screen in 47 multiple myeloma cell lines against the NCATS MIPE library collection: OCIMY5_PLB cell viability assay (AID 1918988); also: nearly all actives have a fitted effect of over 65% in size
Summary of the method: as §2

[18] = Quantitative High-Throughput drug screen in 47 multiple myeloma cell lines against the NCATS MIPE library collection: OCIMY7_PLB cell viability assay (AID 1918987); also: nearly all actives have a fitted effect of over 65% in size
Summary of the method: as §2

[19] = Quantitative High-Throughput drug screen in 47 multiple myeloma cell lines against the NCATS MIPE library collection: LP1_DSMZ cell viability assay (AID 1918982); also: nearly all actives have a fitted effect of over 35% in size
Summary of the method: as §2
Potency is read from the fitted curve at half-maximal effect.

Structure (SMILES): CN(C)C(=N)N=C(N)N
- Potency [1]: inactive
- Potency [2]: inactive
- Potency [3]: inactive
- Potency [4]: inactive
- Potency [5]: inactive
- Potency [6]: 0.833 µM (active)
- Potency [7]: inactive
- viability [8]: 138%
- Potency [9]: inactive

Structure (SMILES): CC1(C)O[C@H]2CC(=O)OC[C@]23[C@H]2CC[C@@]4(C)[C@H](c5ccoc5)OC(=O)[C@H]5O[C@]54[C@]2(C)C(=O)C[C@@H]13
- Potency [1]: inactive
- Potency [10]: inactive
- Potency [2]: inactive
- Potency [11]: inactive
- Potency [3]: inactive
- Potency [4]: inactive
- Potency [5]: inactive
- Potency [6]: inactive
- Potency [12]: inactive
- Potency [13]: inactive
- Potency [14]: inactive

Structure (SMILES): CCN1CCCC1CNC(=O)c1cc(S(=O)(=O)CC)c(N)cc1OC (configuration not stated)
- Potency [1]: inactive
- Potency [2]: inactive
- Potency [15]: 5.26 µM (active)
- Potency [11]: inactive
- Potency [16]: inactive
- Potency [6]: inactive
- Potency [12]: inactive
- Potency [17]: inactive
- Potency [7]: inactive
- viability [8]: 121%
- Potency [9]: inactive
- Potency [13]: inactive
- Potency [14]: inactive

Structure (SMILES): COc1ccc2[nH]cc(CCNC(C)=O)c2c1
- Potency [1]: inactive
- Potency [2]: 9.35 µM (active)
- Potency [11]: inactive
- Potency [3]: inactive
- Potency [4]: inactive
- Potency [5]: 0.372 µM (active)
- Potency [16]: 5.26 µM (active)
- Potency [6]: inactive
- Potency [18]: inactive
- viability [8]: 123%
- Potency [9]: 8.33 µM (active)
- Potency [14]: inactive

Structure (SMILES): Cn1c(=O)c2[nH]cnc2n(C)c1=O
- Potency [1]: inactive
- Potency [2]: inactive
- Potency [11]: inactive
- Potency [3]: inactive
- Potency [5]: 23.5 µM (active)
- Potency [6]: inactive
- Potency [12]: inactive
- Potency [7]: inactive
- viability [8]: 104%
- Potency [9]: 20.9 µM (active)
- Potency [13]: 26.4 µM (active)

Structure (SMILES): Cc1ccccc1N1C(=O)c2cc(S(N)(=O)=O)c(Cl)cc2NC1C (configuration not stated)
- Potency [1]: inactive
- Potency [2]: inactive
- Potency [3]: inactive
- Potency [4]: inactive
- Potency [5]: inactive
- Potency [6]: inactive
- Potency [12]: inactive
- Potency [17]: inactive
- Potency [7]: inactive
- viability [8]: 117%
- Potency [9]: 3.72 µM (active)
- Potency [13]: inactive
- Potency [14]: inactive

Structure (SMILES): C[C@](N)(Cc1ccc(O)c(O)c1)C(=O)O
- Potency [1]: 16.6 µM (active)
- Potency [10]: 20.9 µM (active)
- Potency [15]: 5.26 µM (active)
- Potency [11]: 13.2 µM (active)
- Potency [4]: 16.6 µM (active)
- Potency [16]: 20.9 µM (active)
- Potency [9]: 18.7 µM (active)
- Potency [14]: inactive

Structure (SMILES): O=C1c2c(O)ccc(O)c2C(=O)c2c(NCCNCCO)ccc(NCCNCCO)c21
- Potency [1]: 0.132 µM (active)
- Potency [10]: 1.48 µM (active)
- Potency [2]: 2.35 µM (active)
- Potency [11]: 1.32 µM (active)
- Potency [3]: 0.526 µM (active)
- Potency [4]: 13.2 µM (active)
- Potency [5]: 0.0469 µM (active)
- Potency [16]: 0.105 µM (active)
- Potency [19]: 5.9 µM (active)
- Potency [6]: 0.935 µM (active)
- Potency [12]: 2.96 µM (active)
- Potency [17]: 1.32 µM (active)
- Potency [7]: 0.935 µM (active)
- Potency [8]: 2.96 µM (active)
- Potency [9]: 1.05 µM (active)
- Potency [13]: 0.118 µM (active)
- Potency [14]: 0.332 µM (active)

Structure (SMILES): CN1C2CCC1CC(OC(=O)C(CO)c1ccccc1)C2 (configuration not stated)
- Potency [1]: inactive
- Potency [2]: inactive
- Potency [11]: inactive
- Potency [3]: inactive
- Potency [4]: inactive
- Potency [16]: inactive
- Potency [6]: inactive
- Potency [7]: inactive
- Potency [13]: inactive
- Potency [14]: inactive

Structure (SMILES): Cn1cnc2c1c(=O)[nH]c(=O)n2C
- Potency [1]: 5.9 µM (active)
- Potency [10]: 9.35 µM (active)
- Potency [2]: 20.9 µM (active)
- Potency [15]: 10.5 µM (active)
- Potency [11]: 16.6 µM (active)
- Potency [3]: 16.6 µM (active)
- Potency [4]: 23.5 µM (active)
- Potency [5]: 29.6 µM (active)
- Potency [19]: 16.6 µM (active)
- Potency [6]: 18.7 µM (active)
- Potency [12]: 16.6 µM (active)
- Potency [18]: 5.9 µM (active)
- Potency [17]: 14.8 µM (active)
- Potency [7]: 10.5 µM (active)
- Potency [8]: 20.9 µM (active)
- Potency [9]: 23.5 µM (active)
- Potency [13]: 16.6 µM (active)
- Potency [14]: 14.8 µM (active)

Structure (SMILES): O=C(C1CCCCC1)N1CC(=O)N2CCc3ccccc3C2C1 (configuration not stated)
- Potency [1]: inactive
- Potency [2]: inactive
- Potency [11]: inactive
- Potency [4]: inactive
- Potency [19]: inactive
- Potency [6]: inactive
- Potency [12]: inactive
- Potency [17]: inactive
- Potency [7]: inactive
- Potency [9]: inactive
- Potency [13]: 20.9 µM (active)
- Potency [14]: 16.6 µM (active)

Structure (SMILES): Nc1nc2c(ncn2COC(CO)CO)c(=O)[nH]1
- Potency [1]: 1.05 µM (active)
- Potency [2]: 20.9 µM (active)
- Potency [3]: 9.35 µM (active)
- Potency [4]: 18.7 µM (active)
- Potency [6]: 20.9 µM (active)
- Potency [12]: 23.5 µM (active)
- Potency [17]: 20.9 µM (active)
- Potency [7]: 16.6 µM (active)
- Potency [8]: 20.9 µM (active)
- Potency [9]: 23.5 µM (active)
- Potency [13]: 20.9 µM (active)
- Potency [14]: 23.5 µM (active)

Structure (SMILES): CN(C)c1nc(N(C)C)nc(N(C)C)n1
- Potency [1]: inactive
- Potency [2]: inactive
- Potency [3]: inactive
- Potency [4]: inactive
- Potency [16]: inactive
- Potency [19]: inactive
- Potency [6]: 23.5 µM (active)
- Potency [12]: inactive
- Potency [7]: inactive
- Potency [14]: inactive

Structure (SMILES): CC(=O)OCC(CCn1cnc2cnc(N)nc21)COC(C)=O
- Potency [1]: inactive
- Potency [2]: inactive
- Potency [11]: inactive
- Potency [3]: inactive
- Potency [4]: inactive
- Potency [19]: inactive
- Potency [6]: inactive
- Potency [12]: inactive
- Potency [17]: inactive
- Potency [7]: 0.0012 µM (active)
- Potency [13]: inactive
- Potency [14]: inactive

Structure (SMILES): CN(C)CCC=C1c2ccccc2C=Cc2ccccc21
- Potency [1]: 14.8 µM (active)
- Potency [2]: 6.62 µM (active)
- Potency [3]: inactive
- Potency [4]: inactive
- Potency [16]: 18.7 µM (active)
- Potency [6]: 16.6 µM (active)
- Potency [12]: inactive
- Potency [17]: 14.8 µM (active)
- Potency [7]: 18.7 µM (active)

— PubChem BioAssay (NCATS)
